ChEMBL document CHEMBL4513146, “CO-ADD screening of Karazin Kharkiv National University (Ukraine) compounds”
Results with a measured potency or affinity are listed apart.

What was measured:
Staphylococcus aureus = conditions: Concentration 32 ug.mL-1;; ASSAY_TEST Inhibition of Bacterial Growth; detection method Absorption (OD600); MEDIA CAMHB; plate type 384well; NBS; CORNING #3640; time 18 hr
Escherichia coli = conditions: Concentration 32 ug.mL-1;; ASSAY_TEST Inhibition of Bacterial Growth; detection method Absorption (OD600); MEDIA CAMHB; plate type 384well; NBS; CORNING #3640; time 18 hr

| SMILES | Inhibition (Staphylococcus aureus) | Inhibition (Escherichia coli) |
| --- | --- | --- |
| O=C(CSc1nc2ccccc2n2cnnc12)Nc1cc(C(F)(F)F)ccc1Cl | 6.84% | -4.72% |
| Cc1ccc(-c2cc3c4nn(CC(=O)N5CCN(c6ccccc6F)CC5)c(=O)n4ccn3n2)cc1C | 8.03% | 4.31% |
| COc1cccc(N(Cc2ccc(F)cc2)S(=O)(=O)c2ccc3nncn3c2)c1 | -0.47% | -9.93% |
| O=C(CSc1nnc2c(=O)n(-c3ccccc3)ccn12)Nc1cccc(Cl)c1 | 1.05% | -12.66% |
| Cc1ccccc1Cn1nc2ccc(-c3ccccc3)nn2c1=O | 10.41% | 1.97% |
| CC(C)CCn1c(=O)c2ccc(C(=O)NC3CCCC3)cc2n2c(=S)[nH]nc12 | -2% | -7.9% |
| O=S(=O)(c1ccc2nncn2c1)N(Cc1cccc(Cl)c1)c1ccccc1 | 11.21% | -3.7% |
| C=Cc1ccc(CN(c2ccc(Cl)cc2)S(=O)(=O)c2cccn3c(C)nnc23)cc1 | 6.06% | -3.28% |
| O=C(Cn1nc2c3cc(-c4ccc(Cl)cc4)nn3ccn2c1=O)Nc1ccc(F)cc1 | 7.29% | 4.85% |
| Cc1cc(C)c(NC(=O)Cn2nc3c4cc(-c5ccc(F)cc5)nn4ccn3c2=O)c(C)c1 | 12.62% | 1.69% |
| CCC(Sc1nnc2c(=O)n(-c3ccccc3)ccn12)C(=O)Nc1ccc(OC)cc1OC (stereo unspecified) | 10.76% | 0.69% |
| CCCCOc1ccc(-c2cc3c4nnc(SCC(=O)Nc5cccc(C#N)c5)n4ccn3n2)cc1 | -7.95% | -7.05% |
| COc1ccccc1-n1ccn2c(SCc3ccccc3F)nnc2c1=O | 11.33% | -2.76% |
| COc1ccc(NC(=O)Cn2nc3c4cc(-c5ccc(C)c(C)c5)nn4ccn3c2=O)c(OC)c1 | -8.81% | -14.02% |
| CCc1ccc(NC(=O)Cn2c(=O)c3nnc(C(C)C)n3c3ccccc32)cc1 | 6.08% | 6.05% |
| COc1cccc(-n2ccn3c(=O)n(Cc4ccc([N+](=O)[O-])cc4)nc3c2=O)c1 | 7.57% | -2.91% |
| Cc1ccc(Sc2nccn3c(=O)n(CC(=O)Nc4cccc(Br)c4)nc23)c(C)c1 | -7.2% | -13.08% |
| Cc1ccc(-c2ccc3nn(CC(=O)Nc4ccc(Cl)cc4F)c(=O)n3n2)cc1 | 8.27% | -2.22% |
| O=C(Cn1nc2c(Sc3ccccc3)nccn2c1=O)Nc1ccc2c(c1)OCCO2 | -4.66% | -0.55% |

| SMILES | Inhibition (Staphylococcus aureus) | Inhibition (Escherichia coli) |
| --- | --- | --- |
| Cc1ccc2c(c1)N(C(=O)Cn1nc3ccc(SC(C)(C)C)nn3c1=O)CCO2 | 10.2% | -0.14% |
| CCOc1ccc(-n2ccn3c(SCC(=O)c4ccc(OC)c(OC)c4)nnc3c2=O)cc1 | 21.02% | 1.32% |
| Cc1cccc(NC(=O)Cn2nc3c4cc(-c5ccc(Cl)cc5)nn4ccn3c2=O)c1 | 3.19% | -7.53% |
| O=C(Cn1nc2c(N3CCN(c4ccccc4)CC3)nccn2c1=O)Nc1ccc2c(c1)OCO2 | 13.69% | 0.21% |
| CCC(Sc1nnc2c(=O)n(-c3cccc(OC)c3)ccn12)C(=O)Nc1cc(OC)ccc1OC (stereo unspecified) | -1.04% | -13.69% |
| O=C(CSc1nnc2c(=O)n(-c3ccccc3)ccn12)Nc1ccccc1F | 8.41% | 1.53% |
| Cc1cccc(NC(=O)Cn2nc3nc(N4CCCCCC4)ccn3c2=O)c1C | 7.24% | -2.03% |
| CCOc1ccc(NC(=O)Cn2nc3ccc(Sc4cccc(F)c4)nn3c2=O)cc1 | 2.36% | -8.51% |
| CC(C)NC(=O)CCn1c(=O)c2ccccc2n2c(=O)n(CC#N)nc12 | -1.98% | 0.48% |
| O=C(CCc1nnc2c(N3CCCCC3)nc3ccccc3n12)NCc1ccc2c(c1)OCO2 | 17.67% | 2.95% |
| CCOc1ccc(NC(=O)Cn2nc3c(Sc4ccc(C)cc4C)nccn3c2=O)cc1 | 0.32% | -7.3% |
| Cc1cc2nn(CC(=O)Nc3ccccc3F)c(=O)n2c(Nc2ccc(F)c(C)c2)n1 | 11.73% | -0.72% |
| COc1cccc(Sc2nc3ccccc3n3c(=O)n(CC(=O)Nc4c(C)cc(C)cc4C)nc23)c1 | 1.84% | -6.13% |
| COc1cccc(-c2noc(Cn3nc4ccc(-c5ccccc5)nn4c3=O)n2)c1OC | 13.66% | -2.67% |
| Cc1cccc(NC(=O)CSc2nnc3c(=O)n(-c4ccccc4)ccn23)c1 | 7.18% | -6.81% |
| COc1cccc(-n2ccn3c(SCC(=O)Nc4ccc(Br)cc4)nnc3c2=O)c1 | -2.74% | -7.77% |
| CC(C)CCNC(=O)Cn1nc2n(Cc3cccs3)c(=O)c3sccc3n2c1=O | 3.31% | -5.47% |
| Cc1ccc(-c2ccc3nn(CC(=O)Nc4cccc(Cl)c4)c(=O)n3n2)cc1C | -4.46% | -9.75% |
| CCc1nnc2c(SCC(=O)NCc3ccccc3Cl)nc3ccccc3n12 | 4.41% | -6.59% |
